For part of these data: Measured potencies and affinities stand elsewhere.

What all share (set-up): scale not given: direction of the effect not stated beside the values
Experiment [1] has as its target Protein translocase subunit SecA (Escherichia coli (strain K12)) (UniProt P10408). As to the kind of experiment: Assay to Identify E. coli SecA ATPase Inhibitors. Type of experiment: functional. The following applies: 30 µM.
In experiment [2] the target is T1, Ubiquitin-activating enzyme e1, putative (Leishmania donovani (strain BPK282A1)) (UniProt E9BSI1).
T1 sequence (whole entry): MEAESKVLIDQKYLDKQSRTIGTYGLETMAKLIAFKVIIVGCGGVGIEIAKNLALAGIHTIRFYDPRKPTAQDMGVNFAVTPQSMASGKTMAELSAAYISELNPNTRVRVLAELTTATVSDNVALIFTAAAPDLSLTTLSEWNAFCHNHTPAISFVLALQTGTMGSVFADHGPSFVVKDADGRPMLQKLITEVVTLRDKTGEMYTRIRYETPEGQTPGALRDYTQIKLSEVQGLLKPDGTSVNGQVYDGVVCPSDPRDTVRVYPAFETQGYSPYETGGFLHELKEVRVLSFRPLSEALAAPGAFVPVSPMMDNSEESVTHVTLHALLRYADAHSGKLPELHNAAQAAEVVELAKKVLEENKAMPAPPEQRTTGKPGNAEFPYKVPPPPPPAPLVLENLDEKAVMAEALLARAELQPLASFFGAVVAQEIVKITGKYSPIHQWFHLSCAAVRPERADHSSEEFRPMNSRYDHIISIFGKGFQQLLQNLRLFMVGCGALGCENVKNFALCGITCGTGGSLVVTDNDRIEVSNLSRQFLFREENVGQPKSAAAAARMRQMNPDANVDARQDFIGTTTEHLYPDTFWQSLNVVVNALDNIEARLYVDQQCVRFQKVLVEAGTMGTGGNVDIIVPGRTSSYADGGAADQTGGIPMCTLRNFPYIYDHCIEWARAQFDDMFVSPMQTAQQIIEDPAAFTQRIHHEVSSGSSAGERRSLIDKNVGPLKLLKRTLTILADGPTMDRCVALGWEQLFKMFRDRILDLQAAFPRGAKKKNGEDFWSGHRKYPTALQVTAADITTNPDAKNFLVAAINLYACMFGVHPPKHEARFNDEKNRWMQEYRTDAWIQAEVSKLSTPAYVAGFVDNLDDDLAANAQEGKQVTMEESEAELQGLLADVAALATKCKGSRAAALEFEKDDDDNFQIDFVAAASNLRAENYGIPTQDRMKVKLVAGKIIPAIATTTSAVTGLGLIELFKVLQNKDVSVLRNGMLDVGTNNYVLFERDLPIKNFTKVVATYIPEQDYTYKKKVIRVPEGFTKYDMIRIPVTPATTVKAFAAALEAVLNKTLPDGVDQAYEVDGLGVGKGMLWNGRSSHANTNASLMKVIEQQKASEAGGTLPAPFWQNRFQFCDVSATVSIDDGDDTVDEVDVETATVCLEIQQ
Nature of the experiment: Leishmania donovani Ubiquitin Activating Enzyme (LdE1). Type of experiment: functional. The note with it: 30 µM.

Experiment [3] has as its target Sialic acid-binding Ig-like lectin 9 (Homo sapiens) (UniProt Q9Y336). Nature of the experiment: Hs-Siglec9 ALPHAscreen SOP 20170721. The note with it: 10 µM. In general terms: Bead proximity is the source of the signal in Alpha formats.
Another experiment concerns Trypanosoma cruzi. Nature of the experiment: Trypanosoma cruzi phosphomannomutase and mannose-1-phosphate guanylyltransferase assay. In kind it is functional. The following applies: 10 µM.
For experiment [4], the target named is T2, Arginase-2, mitochondrial (Homo sapiens) (UniProt P78540).
T2 sequence (whole entry): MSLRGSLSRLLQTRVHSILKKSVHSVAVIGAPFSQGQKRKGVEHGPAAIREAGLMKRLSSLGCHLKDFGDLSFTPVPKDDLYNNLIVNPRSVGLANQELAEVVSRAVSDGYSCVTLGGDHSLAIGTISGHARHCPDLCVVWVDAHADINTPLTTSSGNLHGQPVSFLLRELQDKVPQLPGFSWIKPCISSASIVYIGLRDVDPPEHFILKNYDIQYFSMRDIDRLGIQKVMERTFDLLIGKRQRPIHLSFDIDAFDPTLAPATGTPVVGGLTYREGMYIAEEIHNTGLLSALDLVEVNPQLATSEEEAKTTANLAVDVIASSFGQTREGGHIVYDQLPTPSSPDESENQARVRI
Nature of the experiment: in vitro enzyme assay to detect the production of urea directly proportional to the activity of Arginase II. Note: in the data most compounds retested in dose-response had high values. Type of experiment: functional. The note with it: 33.3 µM.

For experiment [5], the target named is T3, Proteasome subunit beta (Trypanosoma cruzi) (UniProt O96673).
T3 sequence (whole entry): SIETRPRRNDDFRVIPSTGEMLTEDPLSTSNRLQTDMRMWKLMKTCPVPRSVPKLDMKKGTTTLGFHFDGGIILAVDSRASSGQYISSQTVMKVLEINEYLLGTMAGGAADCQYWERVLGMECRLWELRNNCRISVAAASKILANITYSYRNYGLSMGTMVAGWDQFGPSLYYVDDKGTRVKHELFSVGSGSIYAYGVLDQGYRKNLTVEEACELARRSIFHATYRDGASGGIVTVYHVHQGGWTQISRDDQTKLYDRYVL
As to the kind of experiment: Trypanosoma cruzi proteasome chymotrypsin-like activity (TcProtChymo) assay. Note: in the data most compounds retested in dose-response had high values. The note with it: 9.37 µM. In kind it is functional.

The species named for another experiment is Homo sapiens. Nature of the experiment: To identify inhibition of the IFN signalling (Jak-Stat) pathway via expression of an eGFP reporter gene under the control of an IFN-stimulated response element (ISRE) containing MxA promoter. In kind it is functional. The following applies: 30 µM. In general terms: A reporter such as luciferase makes a cellular process visible.

Experiment [6] has as its target T4, Tyrosyl-tRNA synthetase, putative (Trypanosoma cruzi (strain CL Brener)) (UniProt Q4DSP6).
T4 sequence (whole entry): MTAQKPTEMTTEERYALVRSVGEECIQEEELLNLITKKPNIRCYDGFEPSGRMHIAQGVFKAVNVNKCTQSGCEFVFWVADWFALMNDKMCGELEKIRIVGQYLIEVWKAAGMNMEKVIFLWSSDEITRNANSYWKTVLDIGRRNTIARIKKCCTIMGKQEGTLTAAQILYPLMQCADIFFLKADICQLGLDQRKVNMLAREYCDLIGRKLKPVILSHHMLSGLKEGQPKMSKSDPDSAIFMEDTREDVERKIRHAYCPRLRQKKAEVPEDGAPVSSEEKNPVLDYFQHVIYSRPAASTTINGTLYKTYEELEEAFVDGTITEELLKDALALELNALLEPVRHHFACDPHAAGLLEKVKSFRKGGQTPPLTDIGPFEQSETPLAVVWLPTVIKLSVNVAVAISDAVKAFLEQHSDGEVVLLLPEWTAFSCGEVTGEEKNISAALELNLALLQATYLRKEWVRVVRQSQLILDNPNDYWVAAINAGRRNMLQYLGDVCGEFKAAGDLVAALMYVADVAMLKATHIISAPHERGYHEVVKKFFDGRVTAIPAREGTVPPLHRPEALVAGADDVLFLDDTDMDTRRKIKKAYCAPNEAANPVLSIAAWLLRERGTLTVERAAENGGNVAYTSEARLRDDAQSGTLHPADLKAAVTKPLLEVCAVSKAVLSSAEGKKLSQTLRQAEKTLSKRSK
As to the kind of experiment: Trypanosoma cruzi tyrosyl tRNA synthetase (TcYRS) _High Tyrosine SOP. Note: in the data most compounds retested in dose-response had high values. Type of experiment: functional. The note with it: 30 µM.

Experiment [7] addresses T4, Tyrosyl-tRNA synthetase, putative (Trypanosoma cruzi (strain CL Brener)). Nature of the experiment: Trypanosoma cruzi tyrosyl tRNA synthetase (TcYRS) SOP. Type of experiment: functional. The note with it: 30 µM.
The target of experiment [8] is Chromo domain-containing protein 1 (Saccharomyces cerevisiae (strain ATCC 204508 / S288c) (Baker's yeast)) (UniProt P32657). As to the kind of experiment: ScCHD-1 Enzyme Inhibition Assay. Note: in the data most compounds retested in dose-response had high values. The following applies: 30 µM. Type of experiment: functional.
Sequence of Chromo domain-containing protein 1 (Saccharomyces cerevisiae (strain ATCC 204508 / S288c) (Baker's yeast)) (P32657 whole entry, the tested form may be a part): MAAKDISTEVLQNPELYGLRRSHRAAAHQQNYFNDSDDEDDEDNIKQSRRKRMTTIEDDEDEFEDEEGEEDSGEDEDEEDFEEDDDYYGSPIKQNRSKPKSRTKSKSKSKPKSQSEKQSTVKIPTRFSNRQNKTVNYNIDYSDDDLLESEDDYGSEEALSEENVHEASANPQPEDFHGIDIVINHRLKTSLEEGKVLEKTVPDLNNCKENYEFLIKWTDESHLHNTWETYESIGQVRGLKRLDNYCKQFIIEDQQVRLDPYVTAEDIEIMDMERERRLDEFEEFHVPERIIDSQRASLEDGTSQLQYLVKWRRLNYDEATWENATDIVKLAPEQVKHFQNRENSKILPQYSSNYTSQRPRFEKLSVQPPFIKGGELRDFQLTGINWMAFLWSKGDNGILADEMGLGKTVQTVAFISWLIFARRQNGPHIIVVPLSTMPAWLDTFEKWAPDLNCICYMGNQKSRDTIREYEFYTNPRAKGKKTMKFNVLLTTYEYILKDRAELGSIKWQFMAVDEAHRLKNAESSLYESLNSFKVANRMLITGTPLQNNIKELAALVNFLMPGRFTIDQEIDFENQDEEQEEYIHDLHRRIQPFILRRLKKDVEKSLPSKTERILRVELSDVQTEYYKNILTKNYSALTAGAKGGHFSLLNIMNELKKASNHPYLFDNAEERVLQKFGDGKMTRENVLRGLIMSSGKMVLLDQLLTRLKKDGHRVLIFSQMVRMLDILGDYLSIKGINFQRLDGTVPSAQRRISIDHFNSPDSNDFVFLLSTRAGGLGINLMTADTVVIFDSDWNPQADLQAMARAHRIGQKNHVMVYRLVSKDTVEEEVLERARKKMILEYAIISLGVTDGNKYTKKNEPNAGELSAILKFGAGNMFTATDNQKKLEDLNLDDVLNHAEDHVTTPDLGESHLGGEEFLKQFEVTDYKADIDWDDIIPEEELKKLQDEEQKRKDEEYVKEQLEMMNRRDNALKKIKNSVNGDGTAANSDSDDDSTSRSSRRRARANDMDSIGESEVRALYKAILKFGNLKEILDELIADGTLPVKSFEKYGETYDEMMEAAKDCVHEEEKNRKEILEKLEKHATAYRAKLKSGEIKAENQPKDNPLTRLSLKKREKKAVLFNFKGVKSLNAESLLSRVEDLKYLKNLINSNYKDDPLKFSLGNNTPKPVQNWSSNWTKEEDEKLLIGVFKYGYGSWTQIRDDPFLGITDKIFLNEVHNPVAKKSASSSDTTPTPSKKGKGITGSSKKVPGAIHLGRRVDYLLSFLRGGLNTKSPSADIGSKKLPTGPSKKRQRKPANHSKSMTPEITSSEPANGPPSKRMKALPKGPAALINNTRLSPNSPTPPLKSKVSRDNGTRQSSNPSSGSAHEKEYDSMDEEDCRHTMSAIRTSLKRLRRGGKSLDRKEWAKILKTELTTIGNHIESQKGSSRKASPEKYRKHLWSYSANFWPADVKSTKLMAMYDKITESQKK

Sequence of Sialic acid-binding Ig-like lectin 9 (Homo sapiens) (Q9Y336 whole entry): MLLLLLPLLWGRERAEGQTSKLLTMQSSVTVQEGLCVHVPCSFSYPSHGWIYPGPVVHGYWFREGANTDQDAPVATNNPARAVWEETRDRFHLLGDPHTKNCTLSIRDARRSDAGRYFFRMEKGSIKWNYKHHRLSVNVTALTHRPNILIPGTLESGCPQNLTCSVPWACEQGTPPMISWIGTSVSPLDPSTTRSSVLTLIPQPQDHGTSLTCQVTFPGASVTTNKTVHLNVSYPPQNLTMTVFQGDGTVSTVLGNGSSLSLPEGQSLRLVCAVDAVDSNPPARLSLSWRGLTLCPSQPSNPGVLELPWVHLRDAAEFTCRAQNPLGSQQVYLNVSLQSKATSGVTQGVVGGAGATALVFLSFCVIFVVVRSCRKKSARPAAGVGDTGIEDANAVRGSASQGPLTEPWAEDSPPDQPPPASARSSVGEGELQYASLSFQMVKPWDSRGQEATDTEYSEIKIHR
Sequence of Protein translocase subunit SecA (Escherichia coli (strain K12)) (P10408 whole entry): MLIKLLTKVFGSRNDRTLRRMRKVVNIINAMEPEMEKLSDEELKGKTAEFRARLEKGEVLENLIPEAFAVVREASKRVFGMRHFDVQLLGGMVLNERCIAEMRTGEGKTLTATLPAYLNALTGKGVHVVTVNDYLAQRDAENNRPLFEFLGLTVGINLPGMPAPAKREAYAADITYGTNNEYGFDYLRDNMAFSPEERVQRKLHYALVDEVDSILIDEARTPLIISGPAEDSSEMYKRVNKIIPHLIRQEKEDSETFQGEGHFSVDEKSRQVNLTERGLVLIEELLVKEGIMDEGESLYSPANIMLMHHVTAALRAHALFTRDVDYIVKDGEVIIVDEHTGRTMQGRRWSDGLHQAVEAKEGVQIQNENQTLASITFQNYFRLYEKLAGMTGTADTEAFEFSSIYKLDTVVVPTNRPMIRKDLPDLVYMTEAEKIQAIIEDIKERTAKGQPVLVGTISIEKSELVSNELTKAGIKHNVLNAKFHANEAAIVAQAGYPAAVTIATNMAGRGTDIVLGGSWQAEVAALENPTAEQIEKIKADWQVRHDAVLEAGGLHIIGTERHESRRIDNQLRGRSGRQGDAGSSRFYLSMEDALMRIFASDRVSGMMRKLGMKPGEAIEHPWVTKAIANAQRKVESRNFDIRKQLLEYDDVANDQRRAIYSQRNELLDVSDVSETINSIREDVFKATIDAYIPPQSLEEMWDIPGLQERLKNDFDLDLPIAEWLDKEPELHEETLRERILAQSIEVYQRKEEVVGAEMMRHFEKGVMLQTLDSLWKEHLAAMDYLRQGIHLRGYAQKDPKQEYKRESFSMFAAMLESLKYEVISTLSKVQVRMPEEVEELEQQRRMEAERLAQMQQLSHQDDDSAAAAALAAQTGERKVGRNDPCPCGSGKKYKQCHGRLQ

As to `Cc1cnn(CC2CCCN2C(=O)c2cc(Cl)ccc2F)c1` (stereo not given), the Percent Effect in experiment [1] was -1.32%; in [2], 2.6%; in [3], -6.93%; in the experiment with Trypanosoma cruzi, -0.933%; in experiment [4], 5.12%; in [5] it was 4.91%. Moreover, the Percent Effect is 10.8% in the experiment filed under Homo sapiens, -1.96% in [6], -2.35% in experiment [7] and 2.99% in experiment [8].
Consider `Cc1noc(C)c1CN(C)C(=O)NC1CCN(c2ncccn2)CC1`, for which the Percent Effect in experiment [1] is -4.16%; in experiment [2] it was 10.3%; in experiment [3] it was -17.2%; in the experiment on Trypanosoma cruzi, 11.7%; in experiment [4], -0.82%; in experiment [5] it was 9.64%. Moreover, the Percent Effect is 13.1% in the experiment listed under Homo sapiens, 5.26% in experiment [6], 20.5% in experiment [7] and -9.27% in [8].
Turning to `Cc1ncc(-c2ccnc(N3CCCCC3)n2)c(=O)[nH]1`, the Percent Effect in experiment [1] is -0.483%; in experiment [2], 8%; in [3] it was 1.07%; with Trypanosoma cruzi it was -8.84%; in experiment [4], -0.887%; in experiment [5] it was 9.07%. The Percent Effect is 21.2% in the experiment filed under Homo sapiens, 0.526% in experiment [6], 5.13% in [7] and -11.6% in experiment [8].
For the molecule `CC(Cn1cccn1)NC(=O)NCc1ccccn1` (stereo not given), the Percent Effect was -2.65% in [1]; 8% in experiment [2]; -5.88% in experiment [3]; -5.22% in the experiment with Trypanosoma cruzi; 1.33% in experiment [4]; 7.04% in [5]. The Percent Effect is 13.9% in the experiment filed under Homo sapiens, 1.58% in [6], 10.3% in [7] and -11% in [8].
In the case of `Cc1cnn(CC2CCCCN2C(=O)c2cc(Cl)c[nH]2)c1` (stereo not given), the Percent Effect was -3.19% in experiment [1]; 20.8% in experiment [2]; 10.9% in [3]; 6.53% with Trypanosoma cruzi; -5.53% in [4]; 6.67% in [5]. Further, the Percent Effect in the experiment filed under Homo sapiens was 15.7%; in experiment [6], 5.88%; in [7], 23.5%; in experiment [8], -9.18%.
For the molecule `Cn1cc(CN2CCCC3(CCCN3S(C)(=O)=O)C2)cn1` (stereo not given), the Percent Effect in [1] is -3.74%; in experiment [2] it was 9.09%; in [3], -4.49%; in the experiment on Trypanosoma cruzi, -4.77%; in [4] it was 2.02%; in experiment [5], 12.3%. The Percent Effect is -3.8% in the experiment listed under Homo sapiens, 5.79% in experiment [6], 10.3% in [7] and 1.97% in [8].
Take `CCc1sc(-c2nnc(CNCCn3cc(C)cn3)o2)cc1C`: the Percent Effect in experiment [1] was -2.72%; in experiment [2] it was 5.2%; in experiment [3], 8.91%; in the experiment on Trypanosoma cruzi, -6.34%; in experiment [4] it was 4.71%; in [5], 1.93%. Further, the Percent Effect was 10.2% in the experiment filed under Homo sapiens, 4.9% in experiment [6], 7.06% in [7] and -8.57% in experiment [8].
For the molecule `CCOC1COC2(CCN(S(=O)(=O)c3cccc(F)c3)CC2)C1` (stereo not given), the Percent Effect in experiment [1] is -2.48%; in [2], 6.49%; in experiment [3], -0.342%; in the experiment on Trypanosoma cruzi, -7.3%; in experiment [4], 6.07%; in experiment [5] it was 19.9%. Also, the Percent Effect in the experiment filed under Homo sapiens is -2.83%; in [6] it was 6.84%; in experiment [7], 7.69%; in experiment [8], -3.54%.
As to `Cc1noc(C)c1CC(=O)OCC(=O)N1CCc2sccc2C1`, the Percent Effect is -3.42% in experiment [1]; 18.7% in experiment [2]; 0.304% in experiment [3]; 0.201% in the experiment with Trypanosoma cruzi; -3.99% in [4]; 14.3% in experiment [5]. The Percent Effect was 12.1% in the experiment listed under Homo sapiens, 6.84% in experiment [6], 23.1% in experiment [7] and -8.07% in experiment [8].
In the case of `CC(C)CNc1nc(C(=O)/N=c2\[nH]nc(C(C)(C)C)s2)cs1`, the Percent Effect in experiment [1] was 2.26%; in experiment [2], 8.11%; in [3], -0.928%; in the experiment on Trypanosoma cruzi, -8.83%; in experiment [4], 1.75%; in experiment [5] it was 12.3%. In addition, the Percent Effect came out at 19.4% in the experiment filed under Homo sapiens, 5.85% in [6], 17.1% in experiment [7] and 1.47% in experiment [8].
With `CN(C)c1ccccc1C(=O)N1C[C@@H](CN2CCCCC2)[C@@H](CO)C1`, the Percent Effect was -7.49% in [1]; 2.7% in experiment [2]; 6.19% in [3]; 7.27% with Trypanosoma cruzi; -5.25% in experiment [4]; 16.6% in [5]. Also, the Percent Effect is -22.6% in the experiment filed under Homo sapiens, 3.72% in [6], 12.2% in experiment [7] and -3.83% in experiment [8].
For `COc1cccc(COCC(=O)N2CCCC(n3ccnc3C)C2)c1` (stereo not given), the Percent Effect in experiment [1] was -2.06%; in experiment [2], -5.13%; in experiment [3], -2.52%; with Trypanosoma cruzi, 4.6%; in experiment [4] it was 4.92%; in experiment [5], -4.35%. In addition, the Percent Effect in the experiment listed under Homo sapiens was 19.1%; in experiment [6], -3.35%; in experiment [7], 1.21%; in experiment [8] it was 2.95%.

Source of the values: ChEMBL document CHEMBL3988442, “University of Dundee, Small-Polar-MMV Screening Library” (2021).
